{"source": "the supplement of paper PMC8728848", "experiment_in_all_cases": "glycan array binding signal (z-score within array); higher = stronger binding", "details_in_all_cases": "glycan notation: IUPAC condensed, linker removed", "key": {"[1]": {"target": "Fuc(a1-2)Gal(b1-3)GalNAc(b1-3)Gal(a1-4)Gal(b1-4)Glc", "summary_of_the_method": "(§1)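 Glycan array data came from 3228 arrays in the Consortium for Functional Glycomics database, and only arrays with an available protein sequence were kept. Glycan names were put into IUPAC-condensed notation, and columns mapping to the same glycan were averaged. The binding signal is a within-array Z-score, averaged across arrays of one protein sequence run at different concentrations or buffers and across linkers. A negative Z-score can be read as non-binding.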"}, "[2]": {"target": "Fuc(a1-2)Gal(b1-3)GlcNAc(b1-2)Man(a1-3)[Fuc(a1-2)Gal(b1-3)GlcNAc(b1-2)Man(a1-6)]Man(b1-4)GlcNAc(b1-4)[Fuc(a1-6)]GlcNAc", "summary_of_the_method": "as §1"}, "[3]": {"target": "Fuc(a1-2)Gal(b1-3)[Fuc(a1-4)]GlcNAc", "summary_of_the_method": "as §1"}, "Fuc(a1-2)Gal6S(b1-4)Glc": {"target": "Fuc(a1-2)Gal6S(b1-4)Glc", "summary_of_the_method": "as §1"}, "Fuc(a1-4)GlcNAc": {"target": "Fuc(a1-4)GlcNAc", "summary_of_the_method": "as §1"}, "Fuc(b1-3)GlcNAc": {"target": "Fuc(b1-3)GlcNAc", "summary_of_the_method": "as §1"}, "[4]": {"target": "Gal(a1-3)Gal(b1-4)GlcNAc(b1-2)Man", "summary_of_the_method": "as §1"}, "[5]": {"target": "Gal(a1-3)Gal(b1-4)GlcNAc(b1-3)GalNAc", "summary_of_the_method": "as §1"}, "[6]": {"target": "Gal(a1-4)Gal(b1-4)GlcNAc(b1-3)Gal(b1-4)Glc", "summary_of_the_method": "as §1"}, "Gal(b1-3)GalNAc(b1-3)Gal": {"target": "Gal(b1-3)GalNAc(b1-3)Gal", "summary_of_the_method": "as §1"}, "[7]": {"target": "Gal(b1-3)GlcNAc(b1-2)Man(a1-3)[Gal(b1-3)GlcNAc(b1-2)Man(a1-6)]Man(b1-4)GlcNAc(b1-4)[Fuc(a1-6)]GlcNAc", "summary_of_the_method": "as §1"}, "[8]": {"target": "Gal(b1-3)[Fuc(a1-4)]GlcNAc(b1-2)Man", "summary_of_the_method": "as §1"}, "[9]": {"target": "Gal(b1-4)GlcNAc(b1-2)Man(a1-3)[Gal(b1-4)GlcNAc(b1-2)Man(a1-6)]Man(b1-4)GlcNAc(b1-4)[Fuc(a1-6)]GlcNAc", "summary_of_the_method": "as §1"}, "[10]": {"target": "Gal(b1-4)GlcNAc(b1-2)Man(a1-3)[Gal(b1-4)GlcNAc(b1-2)Man(a1-6)][Gal(b1-4)GlcNAc(b1-4)]Man(b1-4)GlcNAc(b1-4)[Fuc(a1-6)]GlcNAc", "summary_of_the_method": "as §1"}, "[11]": {"target": "Gal(b1-4)GlcNAc(b1-2)Man(a1-6)Man(b1-4)GlcNAc(b1-4)GlcNAc", "summary_of_the_method": "as §1"}, "[12]": {"target": "Gal(b1-4)GlcNAc(b1-2)[Gal(b1-4)GlcNAc(b1-6)]Man(a1-6)[Gal(b1-4)GlcNAc(b1-2)Man(a1-3)]Man(b1-4)GlcNAc(b1-4)[Fuc(a1-6)]GlcNAc", "summary_of_the_method": "as §1"}, "[13]": {"target": "Gal(b1-4)GlcNAc(b1-3)Gal(b1-3)GalNAc", "summary_of_the_method": "as §1"}, "[14]": {"target": "Gal(b1-4)GlcNAc(b1-3)Gal(b1-4)GlcNAc", "summary_of_the_method": "as §1"}, "[15]": {"target": "Gal(b1-4)GlcNAc(b1-3)Gal(b1-4)GlcNAc(b1-2)Man(a1-3)[Gal(b1-4)GlcNAc(b1-3)Gal(b1-4)GlcNAc(b1-2)Man(a1-6)]Man(b1-4)GlcNAc(b1-4)[Fuc(a1-6)]GlcNAc", "summary_of_the_method": "as §1"}, "[16]": {"target": "Gal(b1-4)GlcNAc(b1-3)Gal(b1-4)GlcNAc(b1-3)Gal(b1-4)GlcNAc(b1-2)Man(a1-3)[Gal(b1-4)GlcNAc(b1-3)Gal(b1-4)GlcNAc(b1-3)Gal(b1-4)GlcNAc(b1-2)Man(a1-6)]Man(b1-4)GlcNAc(b1-4)[Fuc(a1-6)]GlcNAc", "summary_of_the_method": "as §1"}, "[17]": {"target": "Gal(b1-4)GlcNAc(b1-3)Gal(b1-4)GlcNAc(b1-3)Gal(b1-4)GlcNAc(b1-3)Gal(b1-4)GlcNAc(b1-2)Man(a1-3)[Gal(b1-4)GlcNAc(b1-3)Gal(b1-4)GlcNAc(b1-3)Gal(b1-4)GlcNAc(b1-3)Gal(b1-4)GlcNAc(b1-2)Man(a1-6)]Man(b1-4)GlcNAc(b1-4)[Fuc(a1-6)]GlcNAc", "summary_of_the_method": "as §1"}, "[18]": {"target": "Gal(b1-4)GlcNAc(b1-3)Gal(b1-4)GlcNAc(b1-3)Gal(b1-4)GlcNAc(b1-3)Gal(b1-4)GlcNAc(b1-3)Gal(b1-4)GlcNAc(b1-2)Man(a1-3)[Gal(b1-4)GlcNAc(b1-3)Gal(b1-4)GlcNAc(b1-3)Gal(b1-4)GlcNAc(b1-3)Gal(b1-4)GlcNAc(b1-3)Gal(b1-4)GlcNAc(b1-2)Man(a1-6)]Man(b1-4)GlcNAc(b1-4)[Fuc(a1-6)]GlcNAc", "summary_of_the_method": "as §1"}, "[19]": {"target": "Gal(b1-4)GlcNAc(b1-3)Gal(b1-4)GlcNAc(b1-6)[Gal(b1-3)]GalNAc", "summary_of_the_method": "as §1"}, "Gal6S(b1-3)GlcNAc6S": {"target": "Gal6S(b1-3)GlcNAc6S", "summary_of_the_method": "as §1"}, "Gal6S(b1-4)Glc6S": {"target": "Gal6S(b1-4)Glc6S", "summary_of_the_method": "as §1"}, "GalNAc4S6S(b1-4)GlcNAc": {"target": "GalNAc4S6S(b1-4)GlcNAc", "summary_of_the_method": "as §1"}, "[20]": {"target": "GlcNAc(a1-3)Gal(b1-4)GlcNAc", "summary_of_the_method": "as §1"}, "[21]": {"target": "GlcNAc(b1-2)[GlcNAc(b1-6)]Man(a1-6)[GlcNAc(b1-2)Man(a1-3)]Man(b1-4)GlcNAc(b1-4)[Fuc(a1-6)]GlcNAc", "summary_of_the_method": "as §1"}, "[22]": {"target": "GlcNAc(b1-3)Gal(b1-4)GlcNAc(b1-2)Man(a1-3)[GlcNAc(b1-3)Gal(b1-4)GlcNAc(b1-2)Man(a1-6)]Man(b1-4)GlcNAc(b1-4)GlcNAc", "summary_of_the_method": "as §1"}, "[23]": {"target": "GlcNAc(b1-3)Gal(b1-4)GlcNAc(b1-3)Gal(b1-4)GlcNAc(b1-2)Man(a1-3)[GlcNAc(b1-3)Gal(b1-4)GlcNAc(b1-3)Gal(b1-4)GlcNAc(b1-2)Man(a1-6)]Man(b1-4)GlcNAc(b1-4)[Fuc(a1-6)]GlcNAc", "summary_of_the_method": "as §1"}, "Kdn(a2-3)Gal(b1-3)GalNAc": {"target": "Kdn(a2-3)Gal(b1-3)GalNAc", "summary_of_the_method": "as §1"}, "[24]": {"target": "Man(a1-3)[Man(a1-6)]Man(b1-4)GlcNAc(b1-4)[Fuc(a1-6)]GlcNAc", "summary_of_the_method": "as §1"}, "[25]": {"target": "Neu5Ac(a2-3)Gal(b1-3)GlcNAc(b1-2)[Neu5Ac(a2-3)Gal(b1-3)GlcNAc(b1-4)]Man(a1-6)[Neu5Ac(a2-3)Gal(b1-3)GlcNAc(b1-2)Man(a1-3)]Man(b1-4)GlcNAc(b1-4)GlcNAc", "summary_of_the_method": "as §1"}, "[26]": {"target": "Neu5Ac(a2-3)Gal(b1-3)GlcNAc6S", "summary_of_the_method": "as §1"}, "[27]": {"target": "Neu5Ac(a2-3)Gal(b1-4)GlcNAc(b1-2)Man(a1-3)[Neu5Ac(a2-3)Gal(b1-4)GlcNAc(b1-2)Man(a1-6)]Man(b1-4)GlcNAc(b1-4)[Fuc(a1-6)]GlcNAc", "summary_of_the_method": "as §1"}, "[28]": {"target": "Neu5Ac(a2-6)Gal(b1-4)GlcNAc(b1-2)Man(a1-3)[Neu5Ac(a2-3)Gal(b1-4)GlcNAc(b1-2)Man(a1-6)]Man(b1-4)GlcNAc(b1-4)GlcNAc", "summary_of_the_method": "as §1"}, "[29]": {"target": "Neu5Ac(a2-6)Gal(b1-4)GlcNAc(b1-2)Man(a1-3)[Neu5Ac(a2-6)Gal(b1-4)GlcNAc(b1-2)Man(a1-6)]Man(b1-4)GlcNAc(b1-4)[Fuc(a1-6)]GlcNAc", "summary_of_the_method": "as §1"}, "[30]": {"target": "Neu5Ac(a2-6)Gal(b1-4)GlcNAc(b1-6)[Gal(b1-3)GlcNAc(b1-3)]Gal(b1-4)Glc", "summary_of_the_method": "as §1"}, "[31]": {"target": "Neu5Ac(a2-8)Neu5Ac(a2-8)Neu5Ac(a2-3)[GalNAc(b1-4)]Gal(b1-4)Glc", "summary_of_the_method": "as §1"}, "Neu5Ac(b2-6)GalNAc": {"target": "Neu5Ac(b2-6)GalNAc", "summary_of_the_method": "as §1"}}, "note": "Shown is part of a subset that was picked to be rich in the strongest signals.", "data": [{"binder": "BTL (Bryothamnion triquetrum) (protein) ADPICGSSGYSCTTPAILTPKSPGSFPSGYSKVIVTGVGGSYSVYIHRPDGFKVYKASEGGCASFGSYSGGGNSEVGKYGSGGTVVAVACK", "values": [{"measurement": "glycan array binding signal (z-score)", "setting": "[1]", "value": -0.262}, {"measurement": "glycan array binding signal (z-score)", "setting": "[2]", "value": 2.75}, {"measurement": "glycan array binding signal (z-score)", "setting": "[3]", "value": -0.245}, {"measurement": "glycan array binding signal (z-score)", "setting": "Fuc(a1-2)Gal6S(b1-4)Glc", "value": -0.244}, {"measurement": "glycan array binding signal (z-score)", "setting": "Fuc(a1-4)GlcNAc", "value": -0.199}, {"measurement": "glycan array binding signal (z-score)", "setting": "Fuc(b1-3)GlcNAc", "value": -0.257}, {"measurement": "glycan array binding signal (z-score)", "setting": "[4]", "value": -0.311}, {"measurement": "glycan array binding signal (z-score)", "setting": "[5]", "value": -0.244}, {"measurement": "glycan array binding signal (z-score)", "setting": "[6]", "value": -0.208}, {"measurement": "glycan array binding signal (z-score)", "setting": "Gal(b1-3)GalNAc(b1-3)Gal", "value": -0.22}, {"measurement": "glycan array binding signal (z-score)", "setting": "[7]", "value": 4.76}, {"measurement": "glycan array binding signal (z-score)", "setting": "[8]", "value": -0.111}, {"measurement": "glycan array binding signal (z-score)", "setting": "[9]", "value": 4.92}, {"measurement": "glycan array binding signal (z-score)", "setting": "[10]", "value": 0.352}, {"measurement": "glycan array binding signal (z-score)", "setting": "[11]", "value": -0.192}, {"measurement": "glycan array binding signal (z-score)", "setting": "[12]", "value": 6.49}, {"measurement": "glycan array binding signal (z-score)", "setting": "[13]", "value": -0.107}, {"measurement": "glycan array binding signal (z-score)", "setting": "[14]", "value": -0.27}, {"measurement": "glycan array binding signal (z-score)", "setting": "[15]", "value": 6.38}, {"measurement": "glycan array binding signal (z-score)", "setting": "[16]", "value": 5.89}, {"measurement": "glycan array binding signal (z-score)", "setting": "[17]", "value": 4.48}, {"measurement": "glycan array binding signal (z-score)", "setting": "[18]", "value": 4.45}, {"measurement": "glycan array binding signal (z-score)", "setting": "[19]", "value": -0.128}, {"measurement": "glycan array binding signal (z-score)", "setting": "Gal6S(b1-3)GlcNAc6S", "value": -0.24}, {"measurement": "glycan array binding signal (z-score)", "setting": "Gal6S(b1-4)Glc6S", "value": -0.18}, {"measurement": "glycan array binding signal (z-score)", "setting": "GalNAc4S6S(b1-4)GlcNAc", "value": -0.129}, {"measurement": "glycan array binding signal (z-score)", "setting": "[20]", "value": -0.194}, {"measurement": "glycan array binding signal (z-score)", "setting": "[21]", "value": 4.85}, {"measurement": "glycan array binding signal (z-score)", "setting": "[22]", "value": -0.193}, {"measurement": "glycan array binding signal (z-score)", "setting": "[23]", "value": 4.09}, {"measurement": "glycan array binding signal (z-score)", "setting": "Kdn(a2-3)Gal(b1-3)GalNAc", "value": -0.259}, {"measurement": "glycan array binding signal (z-score)", "setting": "[24]", "value": 4.2}, {"measurement": "glycan array binding signal (z-score)", "setting": "[25]", "value": -0.099}, {"measurement": "glycan array binding signal (z-score)", "setting": "[26]", "value": -0.24}, {"measurement": "glycan array binding signal (z-score)", "setting": "[27]", "value": 5.15}, {"measurement": "glycan array binding signal (z-score)", "setting": "[28]", "value": -0.249}, {"measurement": "glycan array binding signal (z-score)", "setting": "[29]", "value": 8.12}, {"measurement": "glycan array binding signal (z-score)", "setting": "[30]", "value": -0.204}, {"measurement": "glycan array binding signal (z-score)", "setting": "[31]", "value": -0.289}, {"measurement": "glycan array binding signal (z-score)", "setting": "Neu5Ac(b2-6)GalNAc", "value": -0.274}]}]}
